KDM5B inh = Primary screen for KDM5B Histone Demethylases FDH-coupled qHTS; 2.6% of 220,000 active; Lysine-specific demethylase 5B (Homo sapiens), Q9UGL1; Potency, µM (doses to about 57.7 µM), most hits filed as inhibitors; AID 1347165, 2019; KDM5B demethylase, FDH-coupled NADH fluorescence (FDH is formaldehyde dehydrogenase); also: potency is read from the fitted curve at half-maximal effect; 0% is about no effect; nearly all actives have a fitted effect of over 70% in size
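Measured: NADH fluorescence change, 30 min, RT. System: KDM5BΔAP 200 nM final, H3K4me3 peptide, α-KG, Fe(II), ascorbate, NAD⁺ plus FDH, pH 7.5 HEPES. Compounds: titrated, 10 min pre-incubation with enzyme.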
IP6K1 inhibitor = Primary qHTS assay for small molecule inhibitors of Inositol hexaphosphate kinase 1 (IP6K1); Inositol hexakisphosphate kinase 1 (Homo sapiens), Q92551; activity change, % (series mostly up to about 58 µM); AID 1645851, 2021; 0.81% of 140,000 active; IP6K1 kinase, ADP-Glo luminescence, 2 h; active compounds read low; in the data active = activity change below about -25%; also: % is scaled to controls: 0 for no effect and ±100 for the full control effect
Target sequence (Q92551 whole entry, looked up): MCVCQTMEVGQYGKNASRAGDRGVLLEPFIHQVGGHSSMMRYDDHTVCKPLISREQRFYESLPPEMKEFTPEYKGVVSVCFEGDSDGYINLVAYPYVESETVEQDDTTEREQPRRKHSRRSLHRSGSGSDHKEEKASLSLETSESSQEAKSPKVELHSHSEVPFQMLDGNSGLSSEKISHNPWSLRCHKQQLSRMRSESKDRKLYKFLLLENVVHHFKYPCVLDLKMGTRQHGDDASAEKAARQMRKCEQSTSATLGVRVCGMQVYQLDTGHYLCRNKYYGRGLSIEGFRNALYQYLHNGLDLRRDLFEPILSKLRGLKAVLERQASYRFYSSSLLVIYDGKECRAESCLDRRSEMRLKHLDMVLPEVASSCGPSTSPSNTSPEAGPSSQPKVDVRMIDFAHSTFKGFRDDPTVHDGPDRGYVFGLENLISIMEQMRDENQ
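ADP-Glo luminescence measures ADP made by human IP6K1 during a 2 h RT reaction with ATP/IP6 (mix at 1.3 mM/130 uM); top library doses 57.5 and 19.1 uM final.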
* = called active by the depositor; i = inactive; ? = inconclusive; . = not tested or not shown. Compounds with a hit are over-represented: about 2.8% of the library has one in this group of screens.

SMILES | KDM5B inh | IP6K1 inhibitor
CC(C)CC(=O)NCC(=O)N1CCN(c2ccccn2)CC1 | 25µM* | 11
O=C(NCCc1ccccc1)c1cc(-c2ccsc2)c2nncn2n1 | . | -10
COc1cc(-c2ccccc2)sc1C(=O)N1CCS(=O)CC1 | i | .
O=C(Cn1ccn2nc3c(c2c1=O)CCCCC3)NCc1ccc(Cl)cc1 | ? | 29
Cc1[nH]c2ccccc2c1/C=C(/C#N)C(=O)NCCO | i | .
Cn1c(=O)c2[nH]c(-c3cccc(O)c3)nc2n(C)c1=O | i | .
CCNC(=O)NC(=O)C(C)OC(=O)c1ccc2ccccc2n1 (centres undefined) | i | .
COc1cccc(-c2cc3c(ccn3CC3CCN(C)CC3)c(N3CCOCC3)n2)c1 | i | -4
CC(C)CN1CCC[C@H]1c1nc(-c2ccnc(N3CCOCC3)c2)no1 | 32µM* | 0
C[S+](=O)([O-])c1cccc(-c2nnc3ccc(C(=O)NCCCc4ccccc4)cn23)c1 | . | 5
COc1ccc(NC(=O)Cn2cccc2-c2nc(-c3ccccc3)no2)cc1 | i | 6
COc1ncccc1-c1cc2c(ccn2CC2CCN(C)CC2)c(N2CCOCC2)n1 | 25µM* | 21
COc1ccc(-c2ccccc2C(=O)NCC(F)F)nn1 | . | 9
COc1ccc2[nH]c(=O)c(CCC(=O)NCCc3ccccn3)cc2c1 | ? | 28
CCCc1noc(-c2ccn3c(CNC(=O)c4ccc(C)cc4)nnc3c2)n1 | ? | 24
Cc1cccc(NC(=O)c2oc3c(c2C)-c2[nH]ncc2CC3)c1C | ? | -12
CS(=O)(=O)N1CCCC(C(=O)NCCCN2CCCc3ccccc32)CCNC(=O)CC1 (centres undefined) | 32µM* | -1
CCCc1noc(-c2cccn3c(CNC(=O)CCC4CCCC4)nnc23)n1 | ? | 5
O=C(NCc1cccc(Cl)c1)c1cc2n(n1)CC(c1ccc3c(c1)OCO3)OC2 (centres undefined) | 20µM* | 23
Cc1ccccc1CC1(CO)CCCN(c2ccc(-c3nccn3C)nn2)C1 (centres undefined) | ? | 6
CC1=C[C@@H](CNC(=O)c2ccccn2)[C@H](C(C)C)C[C@H]1CC(=O)N1CCCC1 | i | 11
O=C(NCC(F)F)c1nc2cccnc2n(Cc2ccccc2)c1=O | . | 4
COCCN1CC2(CCC1=O)CCN(c1nc(C(C)C)ccc1C#N)CC2 | 28µM* | -1
O=C(Nc1ncc(-c2cccc(F)c2)c2c1OCC2)c1ccc(F)c(Cl)c1 | 22µM* | -15
COc1ccc(-c2cc(C(=O)NCC(C)C)c3c(C4CCNC4)nn(C)c3n2)cc1 (centres undefined) | 79µM* | -4
SMILES | KDM5B inh | IP6K1 inhibitor
CCCCOc1ccc(-c2nc(C3CC(=O)N(C4CCCCC4)C3)no2)cc1 (centres undefined) | ? | -6
O=C(CCc1ccc(-c2ccc(Cl)cc2)[nH]1)N1CC[C@H](CO)[C@H](O)C1 | ? | -3
CNS(=O)(=O)c1ccc(NCCc2ccc(S(N)(=O)=O)s2)c([N+](=O)[O-])c1 | i | .
CCC(NC(=O)c1ccc2nc(-c3ccc(F)cc3)cn2c1)c1ncc(C)[nH]1 (centres undefined) | 25µM* | -16
O=C(c1ccc(Cl)nc1)N1CCC2(CC1)CC(c1cccc(C(F)(F)F)c1)=NO2 | . | 21
CN1CCN(CCCNc2nccc(-c3ccccn3)n2)CC1 | 28µM* | -10
Cc1cc(=O)[nH]c(CCNc2nc(-c3ccncc3)nc3c2c(C)nn3C)n1 | 20µM* | 3
COCCCNc1nc2c([S+](=O)([O-])c3cc(OC)ccc3OC)nnn2c2ccccc12 | 79µM* | 2
Nc1ccc(O)c(C(=O)O)c1 | . | -22
CN(C)CCNC(=O)c1nc2nc(-c3ccccc3)c(-c3ccncc3)cc2n1C | 22µM* | 13
CC1(COc2ccccc2)COc2ccc(C(=O)NCc3ccco3)cc2N1 (centres undefined) | ? | -3
Cc1ccccc1/C=C1\C(=O)Nc2ccc(F)cc21 | i | .
CCn1cc2c3c(cccc31)CN(C(=O)Cc1ccccc1C)CC2 | ? | 23
CCNc1ncc(C(=O)N(CCc2ccccc2)Cc2ccco2)cn1 | 28µM* | 4

Screens (PubChem BioAssay)
